Where a name gives a salt, the structure may show the parent alone.
Test system: LOC_OS04G35114-cb001
Assay: thermal shift delta Tm vs DMSO control; higher = stronger stabilization (binding)
Conditions: 12.5 µM; protein concentration 2 µM
How it was run: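 Heating from 25°C to 95°C at 0.05°C/s, fluorescence was recorded for 19.5 μl wells of 2 μM E. coli-expressed, purified rice kinase domain in 100 mM potassium phosphate pH 7.5, 150 mM NaCl, 10% glycerol and 5 × SYPRO Orange with compound in DMSO. Boltzmann fits gave melting temperatures for this differential scanning fluorimetry assay. The shift reported is the mean of three replicates against the DMSO-only protein.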
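Also: purified Escherichia coli-expressed rice kinase domain construct.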

Row | Structure (SMILES) | thermal shift delta Tm [°C]
1 | COc1cc(Nc2ncc(F)c(Nc3ccc4c(n3)NC(=O)C(C)(C)O4)n2)cc(OC)c1OC | 2.97
2 | Cc1ccc(-n2nc(C(C)(C)C)cc2NC(=O)Nc2ccc(OCCN3CCOCC3)c3ccccc23)cc1 [Doramapimod (BIRB 796)] | 0.68
3 | CC#CC(=O)N1CC[C@@H](n2c(=O)n(-c3ccc(Oc4ccccc4)cc3)c3c(N)ncnc32)C1 [ONO-4059 (GS-4059) hydrochloride] | 0.12
4 | O=C(NC[C@H](O)CO)c1ccncc1Nc1ccc(I)cc1F | 0.79
5 | CO[C@H]1C[C@@H]2CC[C@@H](C)[C@@](O)(O2)C(=O)C(=O)N2CCCC[C@H]2C(=O)O[C@H]([C@H](C)C[C@@H]2CC[C@@H](O)[C@H](OC)C2)CC(=O)[C@H](C)/C=C(\C)[C@@H](O)[C@@H](OC)C(=O)[C@H](C)C[C@H](C)/C=C/C=C/C=C/1C [Rapamycin (Sirolimus)] | 0.52
6 | COc1c(C)c(C(=O)c2ccc(N)c(C(=O)O)c2)n2ccccc12 | 0.79
7 | CC(C)CC(=O)Nc1n[nH]c2c1CN(C(=O)C1CCN(C)CC1)C2(C)C | 0.47
8 | COc1cc2ncnc(Nc3ccc(O)c(Br)c3)c2cc1OC | 4.51
9 | CCN(CC)CCCC(C)Nc1nc(C)cc(Nc2ccc3nc(C)cc(N)c3c2)n1 (configuration not stated) | 0.62
10 | Cc1cc(NC(=O)c2cccc(NC(=O)/C=C/CN(C)C)c2)ccc1Nc1nccc(-c2cccnc2)n1 | 1.79
11 | COc1cc2ncnc(Nc3cccc(Cl)c3F)c2cc1OC(=O)N1CCN(C)C[C@H]1C | 3.07
12 | Cc1ccc(C(=O)Nc2ccc(Oc3cc4cnn(C)c4cc3-c3cn[nH]c3)c(F)c2)c(=O)n1-c1ccc(F)cc1 | 0.73

Source: the supplement of paper PMC9694430
